Screening results: PubChem, National Center for Advancing Translational Sciences (NCATS)
Only some compounds are listed: those with a hit (about 19% of all), similar ones and a draw of the others.
CHX counter: affects cycloheximide protein synthesis inhibition readout, counter-screen | cell reporter, cycloheximide protein synthesis inhibition counterscreen | max response, % | actives 12% (n = 300,000); in the data active = max response mostly above about 13%, no sharp cut-off; inactive = mostly below about 14%; also: read at 38.3 µM for the half of the compounds with a filed dose; 0% is about no effect
Pf growth 96h: P. falciparum growth inhibition at 96 hour, primary screen for plastid delayed-death inhibitors | P. falciparum luciferase reporter growth, 96 h | Potency, µM (series often up to 28.7 µM), for inactives: at the highest dose activity change, negative = inhibition, usual class: inhibitors | actives 6.9% (n = 320,000) | AID 504834; also: potency is read from the fitted curve at half-maximal effect; % is scaled to controls: 0 for no effect and ±100 for the full control effect
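Erythrocytes infected with luciferase-expressing P. falciparum were dispensed at 2% hematocrit and 0.05% parasitemia (final), then incubated with compounds 96 hours at 37 C in 5% CO2. Luminescence after detection reagent addition reported growth.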
AMA1-RON2 inh: AMA1-RON2 (P. falciparum) interaction inhibition; actives 0.2% (n = 360,000); Potency, µM (titrated, usually from 58.2 µM), for inactives: at the top dose activity change, negative = inhibition, actives largely listed as inhibitors; AlphaScreen AMA1-biotinylated RON2 peptide binding;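 also: potency is read from the fitted curve at half-maximal effect; 0% = vehicle wells and -100% = peptide control; nearly all actives have a fitted effect of over 45% in size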
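AMA1 (3D7) with his tag at 25 nM final met compounds first, then biotinylated RON2 peptide at 25 nM; detection used donor plus acceptor beads, 10 µg/mL apiece, read by AlphaScreen after 30 min at room temperature.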
Pf growth 48h: P. falciparum growth inhibition at 48 hours (one generation); P. falciparum luciferase growth in erythrocytes, 48 h; Potency, µM (doses to about 28.7 µM), inactives show at the top dose activity change, negative = inhibition, most hits filed as inhibitors; actives 5.9% (n = 310,000); AID 504832; also: potency is read from the fitted curve at half-maximal effect; % is scaled to controls: 0 for no effect and ±100 for the full control effect
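Compounds are pin-transferred into medium, infected erythrocytes (2% hematocrit, 0.1% parasitemia final) are added, and plates sit one parasite generation at 37 C in 5% CO2. Detection reagent is then added and luminescence measured.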
SARS PLP yeast: SARS-CoV PLP inhibition in yeast | S. cerevisiae expressing SARS-CoV PLpro, growth rescue | Potency, µM (series often up to 32.9 µM), inactives show at the highest dose activity, positive = growth rescue, actives largely listed as activators | actives 0.19% (n = 330,000) | AID 485353; calls by dose curve; also: potency is read from the fitted curve at half-maximal effect; 0% is about no effect; nearly all actives have a fitted effect of over 55% in size
Shiga toxin inh: inhibitors of Shiga toxin in Vero cells; Vero cells, Shiga toxin protein synthesis inhibition reporter; inhibition, % at 38.7 µM; actives 9.2% (n = 290,000); in the data active = inhibition mostly above about 28%, no sharp cut-off; inactive = mostly below about 43%; also: 0% is about no effect
* = called active by the depositor; ? = inconclusive; . = no result given; [ ] = remark or other dose. Unless noted, calls follow the shape of the dose curve; as a rule, active = well fitted curve in the direction sought with a large enough effect; inconclusive = small, poorly fitted or top-dose-only effect, or another doubt; inactive = no such curve, though single readings can be large; an effect the other way counts as inactive or inconclusive.

SMILES	CHX counter	Pf growth 96h	AMA1-RON2 inh	Pf growth 48h	SARS PLP yeast	Shiga toxin inh
CCCCN1C(=O)CCC(C(=O)O)C1c1ccc([N+](=O)[O-])cc1 (stereo unspecified)	0	51%	-12%	25%	-4%	-11
CCOC(=O)C(C)Sc1cc(CS(=O)(=O)c2ccccc2)nc(-c2ccccc2)n1 (stereo unspecified)	-2	10µM*	1%	23%	-7%	-7
Cc1cccc(NC(=O)CCN2C(=O)c3ccccc3C2=O)c1	1	-6%	23%	28%	11%	-7
COC(=O)C1CN(C(=O)COc2cccc(C)c2C)c2ccccc2O1 (stereo unspecified)	26*	-1%	-3%	-5%	-3%	44
C=CCN(CC=C)CCOc1ccc(OC(C)C)cc1	18*	?	?	?	1%	84*
O=C(c1ccccc1Cc1ccccc1)N1CCN(S(=O)(=O)c2ccccc2Br)CC1	.	7.4µM*	-5%	12µM*	-13%	.
Cc1nc2ccc([N+](=O)[O-])cc2nc1C	12	28%	-4%	9%	0%	-16
C/C(CC(=O)Nc1ccc(OCc2ccccc2)cc1)=N\NC(=O)C(=O)Nc1ccccc1C	26*	?	27%	?	-3%	65*
O=C(NCc1ccc(F)cc1)c1cc2sccc2n1Cc1ccc(F)cc1	-1	10µM*	.	?	-9%	2
CCc1cc(=O)[nH]c(SCC(=O)Nc2ccc3c(c2)OCCO3)n1	.	15%	-8%	0%	-10%	.
O=C(/C=C/c1ccco1)Nc1cccnc1	21*	64%	-7%	90%	-3%	47
Cc1nn(Cc2ccccc2)c(Cl)c1/C=N/NC(=O)CNc1cccc(C(F)(F)F)c1	-1	12µM*	-6%	?	5%	-7
O=C(Nc1ccc2c(c1)nc1n2CCOC1)C1CCCCC1	29*	199%	2%	90%	-2%	81*
C#CCOCCOCCOCCNc1nc(N2CCN(C(=O)CCCCCCCCCCNC(=O)[C@H](CCCCN)n3cc(CCO)nn3)CC2)nc(N2CCN(C(=O)CCCCCCCCCCNC(=O)[C@@H]([C@H](C)O)n3cc(C)nn3)CC2)n1	.	?	-15%	0.29µM*	-8%	.
CN(CCO)c1cccc2c1S(=O)(=O)N[C@@H](Cc1ccccc1)CO2	.	.	36%	.	.	.
CN(C)c1ccc(/C=c2/sc3n(c2=O)NC2(c4ccccc4)N(C)C(=O)N(C)C2(c2ccccc2)N=3)cc1 (stereo unspecified)	-3	?	.	-17%	0%	-9
COc1ccc(NC(=O)Nc2ccc(Cc3ccncc3)cc2)c(OC)c1	-1	-8%	-19%	-4%	-15%	-3
CC1CN(Cc2c(O)ccc3c(=O)c(-c4ccccc4Cl)coc23)CC(C)O1 (stereo unspecified)	-5	?	10%	.	3%	6
Cc1ccc(S(=O)(=O)/C=C2\NC(=O)CS2)cc1	3	.	3%	2%	7%	-6
CC(C)(C)C(=O)COC(=O)c1ccccc1O	13	31%	18%	.	8%	20
COc1ccc(NC(=O)c2c(C)nn(Cc3ccccc3)c2C)cc1S(=O)(=O)N(C)C	0	-3%	34%	?	3%	-7
COc1ccccc1-c1c(-c2ccc(OCC(=O)NN)cc2O)n[nH]c1C(F)(F)F	-3	7.4µM*	50%	8.3µM*	0%	4
O=C1C2CC=CCC2C(=O)N1Cc1nnc(-c2ccc(Cl)cc2)o1 (stereo unspecified)	26*	36%	-7%	0%	2%	70*
COc1ccc(-c2cc3nc(C)n(N)c(=O)c3s2)cc1	-2	39%	0%	-4%	-7%	-37
CCCS(=O)(=O)c1c(S(=O)(=O)CCC)c2c(C(N)=O)cccn2c1C(=O)c1ccc(F)cc1	0	14%	2%	8%	5%	-4
SMILES	CHX counter	Pf growth 96h	AMA1-RON2 inh	Pf growth 48h	SARS PLP yeast	Shiga toxin inh
COc1cc2ncnc(NCc3cccs3)c2cc1OC	11	-24%	-1%	?	1%	49
O=C(Nc1ccc(S(=O)(=O)Nc2ncccn2)cc1)c1ccc2ncsc2c1	9	?	?	?	0%	17
COc1ccc2c(c1)C1(Nc3ccccc3-c3nc4ccccc4n31)C(=O)N2 (stereo unspecified)	-3	.	-4%	0.41µM*	27%	-18
O=C(CSc1nc2ccccc2o1)N/N=C/c1ccccc1	25*	-10%	95%	90%	21%	61*
CC(C)(C)c1cc(C(=O)N/N=C/c2ccc(O)cc2)n(-c2ccccc2)n1	-2	-8%	-2%	9.3µM*	16%	-6
Cc1ccccc1S(=O)(=O)Cc1ccc(C(=O)N2CC(C)CC(C)C2)o1 (stereo unspecified)	-1	17µM*	-7%	.	-6%	-10
CCOc1ccc(NC(=O)CC2C(=O)N(c3ccccc3)C(=O)N2CCc2cccs2)cc1 (stereo unspecified)	-4	79%	-1%	?	-4%	14
COc1ccc(NC(=O)N2CCC3(CC2)OCCO3)cc1	27*	?	5%	24%	1%	35
CN(C)N=Nc1ccc(S(N)(=O)=O)cc1	-4	57%	0%	35%	1%	-6
O=C(O)C(=O)/C(=C\c1ccccc1)c1ccc2ccccc2n1	34*	394%	-3%	.	10%	89*
C=CCOC(=O)C1=C(C)NC(C)=C(C(=O)OCC=C)C1c1cn(-c2ccccc2)nc1-c1ccco1	-3	3.7µM*	0%	?	-20%	-12
O=C(Nc1cc(C(=O)N2CCN(c3ccccc3O)CC2)ccc1Cl)c1cccs1	.	?	-9%	?	2%	.
Cc1ccnc(NC(=O)c2c(-c3ccccc3Cl)noc2C)c1	21*	50%	0%	44%	8%	64*
CC1CCN(c2c(NCC3CCC(C(=O)N4CCc5ccccc5C4)CC3)c(=O)c2=O)CC1 (stereo unspecified)	-4	-18%	-2%	.	2%	-15
C/C(=N\N1CCCCCC1)c1c(O)n(-c2ccc(Cl)cc2)c(=O)[nH]c1=O	0	3%	-1%	?	0%	13
Cc1ccc(NC(=O)C/C(N)=N/OC(=O)Nc2ccc(C)c(Cl)c2)cc1	.	23%	8%	-5%	5%	.
COc1ccc(Nc2nc(N)c3ccccc3n2)c(OC)c1	34*	30%	-6%	?	-6%	45*
Cc1cccc(C(=O)OCC(=O)NCCN2C(=O)CSC2=O)c1[N+](=O)[O-]	.	.	8%	.	1%	.
CCOC(=O)Cn1cnc2c(cnn2-c2ccccc2)c1=O	21*	-17%	-1%	-13%	4%	42
Cc1ccc(NC(=O)c2onc(C)c2Cl)cc1	30*	-45%	19%	.	-9%	62*
CCN(CC)S(=O)(=O)c1ccc(N2CCOCC2)c(NS(=O)(=O)c2ccc(C)c(C)c2)c1	-1	4.1µM*	-1%	7.4µM*	-9%	-4
CCN(CC(=O)Nc1c(F)cccc1F)C(=O)c1cccnc1Sc1ccccc1	.	39%	-12%	21%	5%	.
CN=c1scc(-c2c[nH]c3ccccc23)n1C	1	45%	-5%	?	1%	-16
O=C1CSc2ccc(C(=O)N3CCCCC3)cc2N1	.	.	0%	.	.	.
CCc1c(C2(O)CCCCC2)[nH]c2ccc(C(F)(F)F)cc12	-1	110%	-11%	30%	-34%	-7
